Reference: PubChem BioAssay
Activity calls are given as the source filed them. Unless noted, how the calls were made is not given here.

Key:
[1] = A549 cell viability effects, profiling panel, calcein-AM fluorescence, 48 h, basal (AID 1162); details: higher = more signal; further: test concentration not given here
[2] = adipocyte viability effects, profiling panel, cell-based, 3T3-L1 adipocytes, calcein-AM fluorescence, 48 h, basal (AID 1163); details: 3T3-L1 adipocytes viability, higher = more signal; further: test concentration not given here
[3] = HepG2 cell viability effects, profiling panel, calcein-AM fluorescence, 48 h, basal (AID 1164); details: higher = more signal; further: test concentration not given here
[4] = MM1S cell viability effects, profiling panel, calcein-AM fluorescence, 48 h, basal (AID 1165); details: higher = more signal;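 further: viability of MM1S multiple myeloma cells under basal unstimulated conditions; test concentration not given here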
[5] = basal RPMI8226 viability, no added stimulus, profiling panel, cell-based, calcein-AM fluorescence, 48 h, PK04 Diversity Set (AID 1166); details: RPMI8226 myeloma viability, higher = more signal;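 further: cells grown under basal conditions without added stimulus; test concentration not given here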
[6] = basal HepG2 mitochondrial membrane potential changes, profiling panel, cell-based, JC-1 fluorescence, 24 h, 100 nL compound (AID 1167); details: higher = more signal; further: test concentration not given here
[7] = basal 3T3-L1 adipocyte mitochondrial potential changes, profiling panel, cell-based, JC-1 fluorescence, 3T3-L1 adipocytes, 24 h, 100 nL compound (AID 1168); details: JC-1 mitochondrial fluorescence, higher = more signal, called active from +8 up or from −8 down; further: test concentration not given here
[8] = basal RPMI8226 mitochondrial membrane potential changes, profiling panel, cell-based, JC-1 fluorescence, 24 h, 100 nL compound (AID 1169); details: RPMI8226 myeloma, JC-1 mitochondrial potential fluorescence, higher = more signal; further: test concentration not given here
[9] = basal MM1S mitochondrial membrane potential changes, profiling panel, cell-based, JC-1 fluorescence, 24 h, 100 nL compound (AID 1170); details: higher = more signal; further: test concentration not given here
[10] = A549 lung cancer cell viability effects, profiling panel, resazurin fluorescence, 24 h, PK04 Diversity Set (AID 1171); details: higher = more signal, called active from +8 up or from −8 down; further: test concentration not given here
[11] = HepG2 liver cancer cell viability effects, profiling panel, resazurin fluorescence, 24 h, PK04 Diversity Set (AID 1172); details: higher = more signal; further: test concentration not given here
[12] = basal S. cerevisiae growth modulation, no modifier, primary screen, OD600, strain BY4716, 24 h, basal condition (AID 1173); details: OD600, 24 h, higher = more signal, called active from +8 up or from −8 down
[13] = MM1S myeloma cell viability, profiling panel, resazurin fluorescence, basal, 24 h, PK04 Diversity Set (AID 1174); details: higher = more signal, called active from +8 up or from −8 down;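 further: MM1S multiple myeloma cell line; test concentration not given here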
[14] = target: Dihydroorotate dehydrogenase (quinone), mitochondrial (Plasmodium falciparum (isolate 3D7)) (UniProt Q08210); assay: PfDHODH enzyme inhibitors, primary screen, biochemical, C-terminal His tag, absorbance 600 nm (AID 1175); details: DCIP absorbance 600 nm, higher = more signal, called active from +8 up or from −8 down;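 further: recombinant parasite enzyme with a five histidine tag at its C terminus; test concentration not given here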
[15] = P. aeruginosa biofilm formation inhibitors, primary screen, strain PAO1, LB-PBS medium, absorbance 600 nm (AID 1176); further: test concentration not given here; details: P. aeruginosa PAO1 growth/biofilm, A600, 12 h; higher = more signal
[16] = S. cerevisiae RM11-1a growth modifiers, primary screen, strain RM11-1a, OD600, basal, 24 h (AID 1177); details: OD600, 24 h, higher = more signal, called active from +8 up or from −8 down;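 further: cultures grown under basal conditions with no added stressor; test concentration not given here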
[17] = E. coli acrAB mutant growth effects, primary screen, E. coli filamentation inducers, strain DRC39, OD650, 24 h (AID 1178); details: higher = more signal, called active from +8 up or from −8 down;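 further: growth measured as culture turbidity by optical density at 650 nm; test concentration not given here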
[18] = E. coli acrAB mutant growth effects, primary screen, E. coli filamentation inducers, strain DRC39, OD650, 48 h (AID 1179);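 further: screen aims at cell division blockers that make cells filament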; details: E. coli DRC39 delta-acrAB growth, higher = more signal, called active from +8 up or from −8 down
[19] = RPMI8226 myeloma cell viability, profiling panel, resazurin fluorescence, basal, 24 h, PK04 Diversity Set (AID 1180); details: higher = more signal;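 further: RPMI8826 multiple myeloma cell line at 5000 cells per well; test concentration not given here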
[20] = target: E3 ubiquitin-protein ligase XIAP (Homo sapiens) (UniProt P98170); assay: XIAP binders, primary screen, biophysical, small-molecule microarray, fluorescence 635 nm (AID 1181); details: small-molecule microarray binding, higher = more signal;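 further: score merges 667 nm emission and signal to noise over triplicate slides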
Sequence of E3 ubiquitin-protein ligase XIAP (Homo sapiens) (P98170 whole entry, looked up): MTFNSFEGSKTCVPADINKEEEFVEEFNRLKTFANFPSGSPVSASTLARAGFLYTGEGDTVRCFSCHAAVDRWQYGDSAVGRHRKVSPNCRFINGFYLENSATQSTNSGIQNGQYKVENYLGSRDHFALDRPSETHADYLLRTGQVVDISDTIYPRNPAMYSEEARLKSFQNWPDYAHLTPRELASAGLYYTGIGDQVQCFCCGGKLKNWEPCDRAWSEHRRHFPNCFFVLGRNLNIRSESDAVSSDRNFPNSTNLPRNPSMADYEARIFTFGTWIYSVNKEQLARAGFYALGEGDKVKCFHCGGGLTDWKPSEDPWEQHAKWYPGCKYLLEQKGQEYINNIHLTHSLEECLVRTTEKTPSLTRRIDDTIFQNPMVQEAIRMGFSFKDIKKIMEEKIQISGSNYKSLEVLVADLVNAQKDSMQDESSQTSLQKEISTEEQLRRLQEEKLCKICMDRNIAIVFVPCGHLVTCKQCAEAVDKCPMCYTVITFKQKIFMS

Sequence of Dihydroorotate dehydrogenase (quinone), mitochondrial (Plasmodium falciparum (isolate 3D7)) (Q08210 whole entry, looked up): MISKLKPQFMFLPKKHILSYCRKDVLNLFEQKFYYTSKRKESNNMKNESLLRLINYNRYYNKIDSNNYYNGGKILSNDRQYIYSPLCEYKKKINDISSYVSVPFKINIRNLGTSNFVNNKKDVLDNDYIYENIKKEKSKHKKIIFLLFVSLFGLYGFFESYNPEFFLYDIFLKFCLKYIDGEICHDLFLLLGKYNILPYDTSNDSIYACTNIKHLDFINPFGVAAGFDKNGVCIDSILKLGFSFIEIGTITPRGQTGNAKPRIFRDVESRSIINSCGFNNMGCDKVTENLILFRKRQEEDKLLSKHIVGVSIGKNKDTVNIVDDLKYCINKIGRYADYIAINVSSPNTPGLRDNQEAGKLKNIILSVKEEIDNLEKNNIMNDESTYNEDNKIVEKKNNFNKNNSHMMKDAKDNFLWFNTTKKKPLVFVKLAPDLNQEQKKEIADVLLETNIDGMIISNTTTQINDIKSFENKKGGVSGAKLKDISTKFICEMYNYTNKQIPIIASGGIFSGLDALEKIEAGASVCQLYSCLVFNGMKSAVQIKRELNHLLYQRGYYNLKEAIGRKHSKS

Row | Compound | z-score [1] | z-score [2] | z-score [3] | z-score [4] | z-score [5] | z-score [6] | z-score [7] | z-score [8] | z-score [9] | z-score [10] | z-score [11] | z-score [12] | z-score [13] | composite z-score [14] | z-score [15] | z-score [16] | z-score [17] | z-score [18] | z-score [19] | composite z-score [20]
1 | CCC(CC)C(O)C1C=CC2C(=O)N(c3ccccc3)C(=O)C2N1Nc1ccc([N+](=O)[O-])cc1 (stereo not given) | -0.878 | -1.13 | -0.172 | 0.486 | -1.23 | -2.25 | -1.37 (inactive) | 0.523 | -1.6 | -0.517 (inactive) | -0.536 | 0.593 (inactive) | -0.89 (inactive) | 0.837 (inactive) | 0.862 (inactive) | 0.105 (inactive) | -0.667 (inactive) | -0.162 (inactive) | -0.587 | 0.0855
2 | O=C(CS)NCCCCCCNC(=O)[C@@H]1C[C@@H]2C(=O)NCC(=O)N2[C@@H]1c1ccc(O)cc1 | 0.622 | 0.182 | 0.435 | 0.21 | 1.06 | 0.677 | 0.138 (inactive) | 0.391 | -0.386 | -0.746 (inactive) | 0.263 | -0.185 (inactive) | 0.426 (inactive) | -0.757 (inactive) | 0.171 (inactive) | -1.97 (inactive) | 0.858 (inactive) | 1.62 (inactive) | 0.0464 | -0.02
3 | COC(=O)[C@@]1(Cc2ccccc2)[C@H]2c3cc(C(=O)N(C)C)n(CCn4cc([N+](=O)[O-])nc4C)c3C[C@H]2CN1C(=O)c1ccccc1 | -0.461 | 0.297 | -1.17 | 0.506 | 0.911 | 0.547 | 0.0518 (inactive) | -0.0192 | 0.377 | -0.0815 (inactive) | 0.002 | 0.815 (inactive) | -0.271 (inactive) | -0.831 (inactive) | 1.41 (inactive) | -0.68 (inactive) | -0.211 (inactive) | 0.145 (inactive) | 0.413 | 1.01
4 | CCOC(=O)C[C@H]1[C@H](OC(=O)c2ccccc2-c2ccccc2)[C@@H](NC(=O)c2ccccc2)c2cc(OCCCO)ccc2N1C(=O)c1ccccc1 | -0.164 | -0.603 | -0.56 | -0.162 | -0.559 | -0.127 | -0.0812 (inactive) | -0.485 | 0.318 | -0.336 (inactive) | -0.632 | 0.474 (inactive) | -0.287 (inactive) | 0.374 (inactive) | -0.0582 (inactive) | 0.383 (inactive) | -0.536 (inactive) | -0.508 (inactive) | -0.0741 | 0.0871
5 | C=CCNC(=O)[C@@H]1[C@H]2C(=O)O[C@H](c3ccccc3)[C@H](c3ccccc3)N2[C@H](c2ccc(O)cc2)[C@@]12C(=O)N(C(=O)OCCOC)c1ccc(C#CCCO)cc12 | 2.21 | 1.14 | 0.723 | -0.824 | 0.262 | -0.707 | 0.152 (inactive) | -0.15 | -0.839 | 0.292 (inactive) | 0.02 | -0.363 (inactive) | -1.12 (inactive) | -0.855 (inactive) | 0.249 (inactive) | 0.782 (inactive) | 0.37 (inactive) | 0.479 (inactive) | -0.299 | -0.0749
6 | CC1(C)C(=O)C(c2ccccc2)=C2CN3C(=O)N(CCc4ccccc4)C(=O)C3(Cc3ccc(F)cc3)C=C21 (stereo not given) | -0.767 | 0.366 | 0.184 | -1.24 | -1.81 | 0.39 | -1.91 (inactive) | -0.733 | -0.59 | -0.745 (inactive) | -1.03 | 0.664 (inactive) | -2.18 (inactive) | -0.533 (inactive) | 0.563 (inactive) | 1.11 (inactive) | -0.687 (inactive) | -1.01 (inactive) | -0.968 | -0.198
7 | CC1(C)C(=O)C(c2ccccc2)=C2CN3C(=O)N(CCc4ccccc4)C(=O)C3(Cc3ccc(C(F)(F)F)cc3)C=C21 (stereo not given) | -0.902 | -0.586 | 0.409 | -1.49 | -1.75 | -2.08 | -2 (inactive) | -0.00804 | -0.421 | 0.43 (inactive) | -0.967 | 1.72 (inactive) | -1.33 (inactive) | 0.46 (inactive) | 0.0539 (inactive) | 1.9 (inactive) | -1.01 (inactive) | -0.756 (inactive) | -1.03 | 0.0322
8 | C=C[C@@H](OC)[C@H](OC(=O)Nc1ccc(OC)cc1)c1ccc(OC)c(O)c1 | -0.464 | 0.605 | -0.192 | -0.0794 | 1.05 | -0.733 | 0.141 (inactive) | 0.616 | 0.454 | 0.376 (inactive) | 0.358 | -1.19 (inactive) | -0.143 (inactive) | -0.0589 (inactive) | 0.295 (inactive) | 0.445 (inactive) | 0.724 (inactive) | 0.367 (inactive) | 0.185 | 0.431
9 | Cc1ccccc1C(O)C1C=CC2C(=O)N(c3ccccc3)C(=O)C2N1Nc1ccc([N+](=O)[O-])cc1 (stereo not given) | -1.06 | -0.127 | -1.2 | -0.127 | -0.566 | -1.04 | -1.1 (inactive) | -0.247 | 0.585 | 0.306 (inactive) | -0.368 | -0.14 (inactive) | -0.327 (inactive) | 0.718 (inactive) | 1.29 (inactive) | -0.0035 (inactive) | -0.328 (inactive) | -0.316 (inactive) | -0.0045 | 0.167
10 | C=C[C@@H](OC)[C@H](OC(=O)Nc1ccc(SC)cc1)c1ccc(OCCO)cc1 | -0.568 | 0.222 | -0.587 | -2.08 | -1.56 | -2.68 | 0.286 (inactive) | -0.151 | -0.333 | -0.285 (inactive) | -0.8 | -0.88 (inactive) | -0.415 (inactive) | -0.915 (inactive) | 0.838 (inactive) | 0.884 (inactive) | -0.967 (inactive) | -1.5 (inactive) | -0.306 | -0.0918
11 | CCCNC(=O)[C@@]1(Sc2ccc(C)cc2)CC(=O)N(C2CCCCC2)[C@@H]1c1ccc(CO)cc1I | 0.14 | 0.53 | 0.265 | -2.15 | -2.58 | -0.478 | -0.764 (inactive) | -0.503 | -1.04 | 0.696 (inactive) | -0.0096 | -1.07 (inactive) | 0.0674 (inactive) | -0.198 (inactive) | 0.627 (inactive) | -1.15 (inactive) | 0.29 (inactive) | 0.0883 (inactive) | -1.1 | -0.321
12 | CC(C)C(=C=CC[C@@H](O)c1cccc(OCCO)c1)C[C@@H](O)COCc1ccccc1 | 1.05 | 1.32 | 0.512 | 0.0108 | 0.442 | 0.427 | 0.686 (inactive) | 0.46 | -0.794 | 0.151 (inactive) | 0.564 | -1.91 (inactive) | 0.301 (inactive) | -3.34 (inactive) | 0.424 (inactive) | -2.4 (inactive) | 0.789 (inactive) | 0.633 (inactive) | 0.47 | -0.119
13 | CCOC(=O)C1=CC[C@@H](c2ccccc2)N(S(=O)(=O)c2ccc(C)cc2)[C@H]1c1cccc(OC)c1 | -0.716 | -1.41 | -0.0906 | -0.247 | -0.907 | 2.94 | -0.293 (inactive) | 0.505 | -1.35 | 0.776 (inactive) | 0.0088 | 2.25 (inactive) | -0.387 (inactive) | -0.777 (inactive) | 0.325 (inactive) | 1.21 (inactive) | -0.577 (inactive) | 0.244 (inactive) | -1.22 | -0.022
14 | O=C1O[C@H](c2ccccc2)[C@H](c2ccccc2)N2[C@H]1[C@@H](C(=O)N1CCCCCCC1)[C@]1(C(=O)Nc3ccc(C#CC4(O)CCCCCC4)cc31)[C@H]2c1ccccc1OCCO | -0.222 | -0.107 | 0.703 | -0.0437 | -0.908 | -0.175 | 0.64 (inactive) | -0.74 | -1.26 | -0.152 (inactive) | 1.72 | 0.893 (inactive) | -0.382 (inactive) | 0.195 (inactive) | 0.682 (inactive) | 2.45 (inactive) | 0.138 (inactive) | -1.14 (inactive) | -0.443 | 2.12
15 | COCCOC(=O)N1C(=O)[C@@]2(c3cc(C#CCNC(N)=O)ccc31)[C@H](c1ccc(O)cc1)N1[C@H](c3ccccc3)[C@H](c3ccccc3)OC(=O)[C@H]1[C@@H]2C(N)=O | 1.66 | -0.654 | 0.405 | 0.337 | -0.933 | 2.07 | -0.0574 (inactive) | -0.932 | -0.139 | 0.934 (inactive) | 1.18 | 0.282 (inactive) | -0.96 (inactive) | 0.329 (inactive) | 0.0568 (inactive) | 0.203 (inactive) | 0.507 (inactive) | 1.28 (inactive) | -0.938 | 0.0372
16 | CC1CC/C=C\[C@H]2OC34C=CCN(CCN5CCOCC5)C(=O)[C@H]3N(C(C)CO)C(=O)[C@@H]4C2C(=O)O1 (stereo not given in full) | 0.956 | -0.491 | 1.2 | 1.29 | -0.143 | 0.602 | 0.225 (inactive) | 0.0954 | -0.722 | -0.387 (inactive) | -0.0282 | -0.348 (inactive) | -0.0757 (inactive) | -1.44 (inactive) | -0.0711 (inactive) | 0.366 (inactive) | -0.0135 (inactive) | 0.432 (inactive) | -0.574 | -0.0807
